Test results from PubChem BioAssay AID1159580 (chemical genetic matrix, 2015).
Hit rate of the full screen: of about 5,500 compounds, about 2,000 (36%) were called active. Not shown: some 18% with an inconclusive outcome. The list shows a part of the results. Unmarked numbers belong to inactive results. Cut-off read from the data, not from the text of the source: active = normalized growth mostly below about 0.91 (no sharp cut-off); inconclusive = no clear call, values can overlap the other calls; inactive = mostly above about 0.92.

Test: chemical genetic growth profiling, strain panel (AID 1159580);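 note: tested at 20 µM; growth read once vehicle control cultures reached saturation at 30 °C; 1 = growth at the plate median or of vehicle wells; lower values mean less growth of the strain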
Settings: S. cerevisiae deletion strains, growth OD
[1] = locus YAL013W, strain DEP1, hits give low values
[2] = locus YBR229C, strain ROT2, hits give low values
[3] = locus YDL101C, strain DUN1, hits give low values
[4] = locus YDR150W, strain NUM1, hits give low values
[5] = locus YEL061C, strain CIN8, hits give low values
[6] = locus YGR078C, strain PAC10, hits give low values
[7] = locus YHR030C, strain SLT2, hits give low values
[8] = locus YHR087W, strain rtc3, hits give low values
[9] = locus YJR043C, strain POL32, hits give low values
[10] = locus YJR075W, strain HOC1, hits give low values
[11] = locus YKL190W, strain CNB1, hits give low values
[12] = locus YLR039C, strain RIC1, hits give low values
[13] = locus YLR058C, strain SHM2 (second series), hits give low values
[14] = locus YLR085C, strain ARP6, hits give low values
[15] = locus YLR262C, strain YPT6, hits give low values
[16] = locus YML094W, strain GIM5, hits give low values
[17] = locus YMR219W, strain ESC1, hits give low values
[18] = locus YMR263W, strain SAP30, hits give low values
[19] = locus YNL128W, strain TEP1, hits give low values
[20] = locus YNL153C, strain GIM3, hits give low values
[21] = locus YNL298W, strain CLA4 (second series), hits give low values
[22] = locus YNL322C, strain KRE1, hits give low values
[23] = locus YNR030W, strain Alg12, hits give low values
[24] = locus YOL006C, strain TOP1, hits give low values
[25] = locus YPL055C, strain LGE1, hits give low values
[26] = locus YPL241C, strain CIN2, hits give low values
[27] = locus YPR135W, strain CTF4, hits give low values
[28] = locus YAL040C, strain CLN3, hits give low values
[29] = locus YCL061C, strain MRC1 (second series), hits give low values
[30] = locus YDR363W, strain ESC2, hits give low values
[31] = locus YER002W, strain NOP16, hits give low values
[32] = locus YNL175C, strain NOP13, hits give low values
[33] = locus YNL197C, strain WHI3, hits give low values
[34] = locus YNL224C, strain SQS1, hits give low values
[35] = locus YOR083W, strain WHI5 (second series), hits give low values

SMILES: Cc1cc(CN2CC(C)OC(C)C2)cc(C)c1O (stereo not drawn)
- normalized growth [1]: 1.01
- normalized growth [2]: 1.01
- normalized growth [3]: 1.09
- normalized growth [4]: 1.08
- normalized growth [5]: 0.997
- normalized growth [6]: 1.02
- normalized growth [7]: 1.03
- normalized growth [8]: 0.976
- normalized growth [9]: 1.03
- normalized growth [10]: 1
- normalized growth [11]: 0.974
- normalized growth [12]: 1.05
- normalized growth [13]: 0.991
- normalized growth [14]: 1.03
- normalized growth [15]: 0.954
- normalized growth [16]: 0.996
- normalized growth [17]: 0.997
- normalized growth [18]: 1.05
- normalized growth [19]: 0.988
- normalized growth [20]: 1.04
- normalized growth [21]: 1.02
- normalized growth [22]: 0.994
- normalized growth [23]: 0.992
- normalized growth [24]: 0.975
- normalized growth [25]: 1.01
- normalized growth [26]: 1.03
- normalized growth [27]: 1.04

SMILES: O=C(Nc1ccc(Cl)cc1)O/N=C\c1ccn(-c2ccccc2)n1
- normalized growth (locus YAR019C, strain CDC15, hits give low values): 0.958
- normalized growth (locus YBL105C, strain PKC1, hits give low values): 0.963
- normalized growth (locus YBR135W, strain CKS1, hits give low values): 0.95
- normalized growth (locus YBR136W, strain MEC1, hits give low values): 0.937
- normalized growth (locus YBR160W, strain CDC28, hits give low values): 0.962
- normalized growth (locus YDL017W, strain CDC7, hits give low values): 0.971
- normalized growth (locus YDL028C, strain MPS1, hits give low values): 0.955
- normalized growth [3]: 0.975
- normalized growth (locus YDL108W, strain KIN28, hits give low values): 0.941
- normalized growth (locus YDL132W, strain cdc53, hits give low values): 0.954
- normalized growth (locus YDL214C, strain PRR2, hits give low values): 0.8
- normalized growth (locus YDR052C, strain DBF4, hits give low values): 0.982
- normalized growth (locus YDR054C, strain cdc34, hits give low values): 0.952
- normalized growth (locus YDR226W, strain ADK1, hits give low values): 0.965
- normalized growth (locus YDR477W, strain SNF1, hits give low values): 0.859
- normalized growth (locus YER123W, strain YCK3, hits give low values): 0.811
- normalized growth (locus YER133W, strain GLC7, hits give low values): 0.882
- normalized growth (locus YFL009W, strain cdc4, hits give low values): 0.961
- normalized growth (locus YFL029C, strain CAK1, hits give low values): 0.955
- normalized growth (locus YFR003C, strain YPI1, hits give low values): 0.96
- normalized growth (locus YFR019W, strain FAB1, hits give low values): 0.956
- normalized growth (locus YFR028C, strain CDC14, hits give low values): 0.953
- normalized growth (locus YGR040W, strain KSS1, hits give low values): 0.876
- normalized growth (locus YGR052W, strain FMP48, hits give low values): 0.845
- normalized growth (locus YGR092W, strain DBF2, hits give low values): 0.775
- normalized growth [7]: 0.611 (active)
- normalized growth (locus YHR079C, strain IRE1, hits give low values): 0.654
- normalized growth (locus YHR082C, strain KSP1, hits give low values): 0.835
- normalized growth (locus YHR205W, strain SCH9, hits give low values): 0.559 (active)
- normalized growth (locus YIL147C, strain SLN1, hits give low values): 0.953
- normalized growth (locus YJL095W, strain BCK1, hits give low values): 0.738
- normalized growth (locus YJL128C, strain PBS2, hits give low values): 0.877
- normalized growth (locus YJL157C, strain FAR1, hits give low values): 0.857
- normalized growth (locus YJR016C, strain ILV3, hits give low values): 0.961
- normalized growth (locus YJR066W, strain TOR1 (second series), hits give low values): 0.605 (active)
- normalized growth (locus YJR066W, strain TOR1, hits give low values): 0.834
- normalized growth (locus YKL048C, strain ELM1, hits give low values): 0.886
- normalized growth (locus YKL067W, strain YNK1, hits give low values): 0.82
- normalized growth (locus YKL101W, strain HSL1, hits give low values): 0.798
- normalized growth (locus YKL193C, strain SDS22, hits give low values): 0.948
- normalized growth (locus YKL203C, strain TOR2, hits give low values): 0.947
- normalized growth (locus YLR113W, strain HOG1, hits give low values): 0.6 (active)
- normalized growth (locus YLR133W, strain CKI1, hits give low values): 0.829
- normalized growth (locus YLR403W, strain SFP1, hits give low values): 0.87
- normalized growth (locus YML070W, strain DAK1, hits give low values): 0.804
- normalized growth (locus YMR001C, strain CDC5, hits give low values): 0.95
- normalized growth (locus YMR205C, strain PFK2 (second series), hits give low values): 0.779
- normalized growth (locus YMR277W, strain FCP1, hits give low values): 0.948
- normalized growth (locus YNL006W, strain LST8, hits give low values): 0.954
- normalized growth (locus YNL020C, strain ARK1, hits give low values): 0.782
- normalized growth (locus YNL161W, strain CBK1, hits give low values): 0.97
- normalized growth (locus YNL183C, strain NPR1, hits give low values): 0.732
- normalized growth (locus YNL207W, strain RIO2, hits give low values): 0.954
- normalized growth (locus YNL222W, strain SSU72, hits give low values): 0.946
- normalized growth (locus YNL307C, strain MCK1 (second series), hits give low values): 0.785
- normalized growth (locus YOL078W, strain AVO1, hits give low values): 0.956
- normalized growth (locus YOL136C, strain PFK27, hits give low values): 0.797
- normalized growth (locus YOR061W, strain CKA2, hits give low values): 0.875
- normalized growth (locus YOR119C, strain RIO1, hits give low values): 0.929
- normalized growth (locus YOR231W, strain MKK1, hits give low values): 0.688
- normalized growth (locus YOR329C, strain SCD5, hits give low values): 0.954
- normalized growth (locus YPL031C, strain PHO85, hits give low values): 0.851
- normalized growth (locus YPL153C, strain RAD53, hits give low values): 0.885
- normalized growth (locus YPL204W, strain HRR25, hits give low values): 0.869
- normalized growth (locus YPL209C, strain IPL1, hits give low values): 0.959
- normalized growth (locus YPL256C, strain CLN2, hits give low values): 0.662 (active)
- normalized growth (locus YPR025C, strain CCL1, hits give low values): 0.953
- normalized growth (locus YPR106W, strain ISR1, hits give low values): 0.937
- normalized growth (locus YPR111W, strain DBF20, hits give low values): 0.929
- normalized growth (strain NNK1, hits give low values): 0.903
- normalized growth (strain TSCII, hits give low values): 0.95

SMILES: CS(=N)(=O)CC[C@H](N)C(=O)O (stereo partly drawn)
- normalized growth [1]: 0.995
- normalized growth [28]: 0.993
- normalized growth [29]: 0.997
- normalized growth [4]: 1.02
- normalized growth [30]: 0.962
- normalized growth [31]: 1
- normalized growth [6]: 0.969
- normalized growth [10]: 1.01
- normalized growth [18]: 1.01
- normalized growth [19]: 0.991
- normalized growth [32]: 0.989
- normalized growth [33]: 0.983
- normalized growth [34]: 0.999
- normalized growth [35]: 0.989
- normalized growth [25]: 1
- normalized growth [26]: 1

SMILES: O=C(O)Cc1ccccc1I
- normalized growth [1]: 1
- normalized growth [2]: 0.996
- normalized growth [3]: 0.99
- normalized growth [4]: 0.988
- normalized growth [5]: 1.02
- normalized growth [6]: 0.989
- normalized growth [7]: 1.06
- normalized growth [8]: 0.994
- normalized growth (locus YJL187C, strain SWE1, hits give low values): 0.952
- normalized growth [9]: 1
- normalized growth [10]: 0.985
- normalized growth [11]: 1.02
- normalized growth [12]: 1.03
- normalized growth [13]: 1
- normalized growth [14]: 1.05
- normalized growth [15]: 1.05
- normalized growth [16]: 1.01
- normalized growth [17]: 1.01
- normalized growth [18]: 1.01
- normalized growth [20]: 0.975
- normalized growth [21]: 1.07
- normalized growth [22]: 1
- normalized growth [23]: 1.03
- normalized growth [24]: 1.11
- normalized growth [25]: 0.978
- normalized growth [26]: 1.02
- normalized growth [27]: 1.05

SMILES: N[C@@H](Cc1ccc(F)cc1)C(=O)O
- normalized growth [1]: 1.01
- normalized growth [28]: 0.992
- normalized growth [29]: 0.995
- normalized growth [30]: 1.01
- normalized growth [31]: 0.99
- normalized growth [20]: 0.995
- normalized growth [32]: 0.978
- normalized growth [33]: 0.995
- normalized growth [34]: 0.967
- normalized growth [22]: 1
- normalized growth [35]: 0.988
- normalized growth [25]: 0.99

SMILES: N[C@@H](Cc1c[nH]c2ccc(O)cc12)C(=O)O
- normalized growth [1]: 1.02
- normalized growth [28]: 0.959
- normalized growth [29]: 1.01
- normalized growth [4]: 1.03
- normalized growth [30]: 1.01
- normalized growth [31]: 1
- normalized growth [10]: 1.01
- normalized growth [18]: 0.997
- normalized growth [32]: 1.03
- normalized growth [33]: 1
- normalized growth [34]: 1.01
- normalized growth [22]: 1.01
- normalized growth [35]: 1.02
- normalized growth [25]: 1.03
- normalized growth [26]: 1
